Hit rate of the full screen: of about 71,000 compounds, about 1,300 (1.8%) were called active. Only a selection was taken, and actives are over-represented in it overall. Unmarked numbers belong to inactive results. The call rests on the fitted dose curve.
Potency means the concentration at half of the fitted maximal effect.

In this assay the target is Beta-lactamase (Escherichia coli (strain K12)) (UniProt P00811). Briefly: Promiscuous and Specific Inhibitors of AmpC Beta-Lactamase (assay without detergent). On activity change, negative = inhibition: % of control where 0% means no effect. Conditions: AmpC nitrocefin hydrolysis, absorbance 480 nm, no detergent; series mostly up to 28.7 µM; activity change, negative = inhibition: at the top concentration. The method, then: NIH Molecular Libraries Screening Centers Network [MLSCN]
Chain of Beta-lactamase (Escherichia coli (strain K12)) (P00811 whole entry, looked up): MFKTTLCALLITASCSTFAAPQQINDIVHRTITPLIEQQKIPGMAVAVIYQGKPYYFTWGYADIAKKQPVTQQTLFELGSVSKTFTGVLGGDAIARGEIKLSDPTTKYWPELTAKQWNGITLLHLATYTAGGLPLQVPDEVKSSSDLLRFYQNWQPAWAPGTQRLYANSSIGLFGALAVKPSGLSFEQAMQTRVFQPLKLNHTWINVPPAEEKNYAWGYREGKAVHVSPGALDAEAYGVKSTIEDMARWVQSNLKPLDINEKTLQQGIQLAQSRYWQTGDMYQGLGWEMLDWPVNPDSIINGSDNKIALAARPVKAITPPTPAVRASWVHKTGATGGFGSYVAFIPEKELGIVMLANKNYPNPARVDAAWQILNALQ
NIH Chemical Genomics Center [NCGC]
PI Name: Shoichet, Brian K.
This aggregation profiling approach exploits the sensitivity of aggregate formation to detergent. Inhibition of b-lactamase is measured in the presence and absence of 0.01% Triton X-100. See Pubchem assay "Promiscuous and Specific Inhibitors of AmpC Beta-Lactamase (assay with detergent)" for related screen. Compounds that inhibit only in the absence of detergent are considered likely promiscuous aggregators.
A screen of 1,030 compounds was performed in Brian Shoichet's lab in 96-well format. AmpC activity was measured by following the absorbance at 480 nm. Nitrocefin is a chromogenic substrate: while nitrocefin is yellow (lmax 390 nm), the product of its hydrolysis is red (lmax 486 nm, 17,000 M-1). AmpC beta lactamase was provided by Brian Shoichet and Brian Feng, UCSF.
NCGC Assay Protocol Summary:
20 mM phosphate buffer, pH 7.0
Triton X-100: No Detergent screen: 0.0001%, Detergent screen: 0.01%.
Buffer in columns 3 and 4 as negative control (no enzyme).
5.3 nM AmpC in columns 1, 2, 5-48. Titration of UCSF compound 9 control (from 10 mM, then 1:2) pin-transferred to column 2. Column 1 is neutral (100% activity).
Six uL of reagents were dispensed to 1536-well Greiner black clear bottom plates. Compounds and controls (23 nL) were transferred via Kalypsys PinTool. The plates were incubated for 15 min at room temperature, and then 2 uL of 800 uM solution of nitrocefin was added to start the reaction. The plates were immediately transferred to and read every 20 seconds for 4 min on ViewLux (Perkin-Elmer) High-throughput CCD imager using 480 nm absorbance protocol. During dispense, reagent bottles were kept submerged into 4 deg C water bath.
Keywords: NIH Roadmap, MLSCN, MLI, MLSMR, qHTS, NCGC, AmpC Beta-Lactamase, Aggregation.
On to `CS(=O)(=O)N1CCC2(CC1)CN(Cc1cc(C(F)(F)F)cc(C(F)(F)F)c1)C2`, for which the “activity change, negative = inhibition” value was 63%.

For `COc1ccc(C(CNC(=O)c2cccnc2SC)N2CCOCC2)cc1` (stereo not given), the “activity change, negative = inhibition” value is 6.6%.

With `COc1cccc(N2C(=O)C3CCCN3C2c2ccc(F)cc2)c1` (stereo not given), the “activity change, negative = inhibition” value was 26.5%.

With `COc1ccc(C2CC(c3ccc(C)cc3)Nc3ncnn32)cc1` (stereo not given), the “activity change, negative = inhibition” value was 80.4%.

As for `CC(C)C[C@@H](CC(=O)N[C@@H](CCC(=O)O)CC(=O)O)NC(=O)[C@@H]1CCCC[C@H]1NC(=O)C[C@@H](NC(=O)C[C@H](Cc1c[nH]c2ccccc12)NC(=O)[C@@H]1CCCC[C@H]1N)C(C)C`, the “activity change, negative = inhibition” value is 150%.

With `Cc1noc(C)c1S(=O)(=O)N(CC(=O)Nc1ccc2c(c1)OCCO2)c1ccc(C(C)C)cc1`, the “activity change, negative = inhibition” value is -4.4%.

With `CC1(C)C(=O)Nc2ccccc2N1C(=O)COC(=O)Cn1cnc2ccccc2c1=O`, the “activity change, negative = inhibition” value is 14.3%.

Consider `CC1=CC(C)(C)N(C(=O)CSc2nccn2C)c2cc(C)ccc21`, for which the “activity change, negative = inhibition” value is 45.9%.

Take `COc1cccc(-c2nn(C)c3sc(C(=O)N4CCN(c5ccccc5)CC4)cc23)c1`: the “activity change, negative = inhibition” value is 68.5%.

Consider `CN1CCN(CCCNC(=O)c2cc3c(=O)oc4ccccc4c3s2)CC1`, for which the “activity change, negative = inhibition” value is 13.6%.

Turning to `COc1ccc(C2CC(c3ccccc3)Nc3ncnn32)cc1` (stereo not given), the Potency is 3.98 µM [single pt active] (active).

In the case of `COc1cccc(Nc2nnc(SCC(=O)N3CC(C)OC(C)C3)s2)c1` (stereo not given), the “activity change, negative = inhibition” value was 21%.

Turning to `CCOC(=O)Cc1csc(NC(=O)CN(C)S(=O)(=O)c2ccc3c(c2)CCC(=O)N3)n1`, the Potency was 3.98 µM [single pt active] (active).

For the compound `Cc1cc(C)c(C#N)c(SCc2ccc3c(c2)OCO3)n1`, the “activity change, negative = inhibition” value is -11.5%.

For the compound `C=CCNC(=O)C1CC=CCC1C(=O)O` (stereo not given), the “activity change, negative = inhibition” value was -5.7%.

On to `O=C(NCCc1ccccn1)c1ccc(COc2ccccc2)o1`, for which the “activity change, negative = inhibition” value is 31.1%.

`O=C(Nc1nncs1)c1ccccc1NS(=O)(=O)c1cccs1`: the “activity change, negative = inhibition” value is -10.1%.

For the compound `COCCNC(=O)CN1C(=O)CSc2ncccc21`, the “activity change, negative = inhibition” value is -21.6%.

Take `c1ccc2c(c1)OCC(CNc1ncnc3nc[nH]c13)O2` (stereo not given): the “activity change, negative = inhibition” value is 8.2%.

Regarding `COc1ccc2c(c1)OC(O)(C(F)(F)C(F)F)CC2=O` (stereo not given), the “activity change, negative = inhibition” value is -0.7%.

Turning to `CC(=O)Nc1cc2ccc(OC(C)=O)cc2oc1=O`, the Potency is 3.98 µM [single pt active] (active).

Turning to `COc1ccc(C(=O)N/N=C2/C(=O)c3c(C)cc(C)cc3CC2(C)C)cc1`, the activity change, negative = inhibition is 18.6% [at 5.75 µM].

Take `Cc1ccc(OCC(=O)Nc2ccc(-c3nnc(-c4ccco4)o3)cc2)cc1`: the “activity change, negative = inhibition” value was 12.3%.

`O=C(O)c1c(Br)c(Br)c(Br)c(Br)c1C1c2ccc(O)cc2Oc2cc(O)ccc21`: the Potency was 0.158 µM (active).

Regarding `c1ccc(CCN2CCN=C2Cc2ccccc2)cc1`, the activity change, negative = inhibition is 13.3% [at 5.75 µM].

As to `C=C1c2cc(CC)ccc2NC(=O)N1c1ccc(C)cc1`, the Potency is 3.98 µM [single pt active] (active).

For the compound `CC1(C)CC(CCC(=O)Nc2ccccc2Cl)C(=O)O1` (stereo not given), the “activity change, negative = inhibition” value was -5.9%.

As to `COc1cccc(-c2nnc(NC(=O)c3ccc(S(=O)(=O)N(CC(C)C)CC(C)C)cc3)o2)c1`, the Potency is 7.94 µM (active).

On to `Cc1nc(C)c(C(=O)Nc2ccc(C)c(F)c2)o1`, for which the “activity change, negative = inhibition” value was -4%.

As to `Cc1ccc(NC(=O)C2CCCN(S(=O)(=O)c3c(C)noc3C)C2)c(C)c1` (stereo not given), the “activity change, negative = inhibition” value is 37.8%.

On to `CCOc1ccc(OCC)c(NC(=O)C2CCN(S(=O)(=O)c3c(C)noc3C)CC2)c1`, for which the “activity change, negative = inhibition” value is 70.7%.

As for `CCOc1ccc(CN(Cc2ccco2)C(c2cccs2)c2nnnn2C(C)(C)C)cc1` (stereo not given), the “activity change, negative = inhibition” value was 25.1%.

As to `O=C(COC(=O)c1ccccc1C(=O)c1ccccc1)c1ccco1`, the “activity change, negative = inhibition” value was 4.4%.

Take `CCOC(=O)N1CCN(C(=O)c2cc3c(ccc4ccccc43)oc2=O)CC1`: the “activity change, negative = inhibition” value is 42.4%.

Turning to `CCOC(=O)C1(C(F)(F)F)N=C(N(C)C)OC(N(C)C)=N1`, the “activity change, negative = inhibition” value is -6.4%.

Regarding `COc1cccc(NC(=O)Nc2nnc(N3CCCCC3C)s2)c1` (stereo not given), the Potency is 2.51 µM [single pt active] (active).

Turning to `O=C(NCc1ccco1)c1nc2ncccn2n1`, the “activity change, negative = inhibition” value was -4.1%.

On to `Cc1ccc(S(=O)(=O)N2CC(=O)Nc3ccccc32)cc1C`, for which the “activity change, negative = inhibition” value is 2.2%.

Consider `Oc1ccc2ccccc2c1C=NCc1c(O)ccc2ccccc12`, for which the activity change, negative = inhibition is -20.6% [at 5.75 µM].

On to `COc1ccc(CCN(C)CCN2C(=O)c3ccccc3C2=O)cc1OC`, for which the “activity change, negative = inhibition” value is 9.6%.

`CC(Sc1sc(=S)sc1SC(C)C(=O)O)C(=O)O` (stereo not given): the “activity change, negative = inhibition” value is 0.8%.

In the case of `O=C(NCc1ccco1)C1CCCN(S(=O)(=O)c2cccc3nonc23)C1` (stereo not given), the “activity change, negative = inhibition” value is 0.9%.

Consider `CC1=C2C(=O)OC(c3ccoc3)C2(C)CCC1` (stereo not given), for which the “activity change, negative = inhibition” value was -1.9%.

Consider `COc1cccc(NC(=O)CN(C)S(=O)(=O)c2ccc(C)cc2)c1`, for which the “activity change, negative = inhibition” value was 4.9%.

Turning to `CCOC(=O)N1CCC(NC(=O)c2cnn3ccccc23)CC1`, the Potency was 3.98 µM [single pt active] (active).

Regarding `Nc1c(C(=O)NCc2ccccc2)nnn1Cc1cccc(Cl)c1`, the “activity change, negative = inhibition” value was -19.5%.

As to `CC1CCCC(C)N1CCCNC(=O)c1cc2c(=O)n(C)c3ccccc3c2n1C` (stereo not given), the Potency was 3.16 µM [single pt active] (active).

Turning to `COC(=O)N1CCC[C@@]2(CCN(C(=O)NC(C)C)C2)C1`, the “activity change, negative = inhibition” value was 22.8%.

For `N#CC1=C(N)Oc2cc(O)ccc2C1C1CCCCC1` (stereo not given), the “activity change, negative = inhibition” value was -9.2%.

Take `COc1ccc(C(=O)N(Cc2ccc(N(C)C)cc2)C2CCS(=O)(=O)C2)cc1` (stereo not given): the “activity change, negative = inhibition” value is 37.7%.

Values taken from PubChem BioAssay AID585 (National Center for Advancing Translational Sciences (NCATS), 2007).
